The OligoGym collection

Target: PPIA
Assay: pooled miR-30 sensor sort-seq; sequence = guide strand
Details: shRNA
Also: reference of the scale not given here.

Q: How did the sensor-assay potency score (higher = more potent) turn out when TATTTCATAATCATAAACTTAA was run?
A: -0.804

Q: How did the sensor-assay potency score (higher = more potent) turn out when AAACTTAACTCTGCAATCCAGC was run?
A: -0.893

Q: With ATAATCATAAACTTAACTCTGC as the sequence, how does the sensor-assay potency score (higher = more potent) read?
A: 0.46

Target: PPIF
Assay: as above
Details: shRNA

Q: TAGGAAGACAATATTAAACAGG was tested. Which sensor-assay potency score (higher = more potent) did it give?
A: -0.559

Q: How did the sensor-assay potency score (higher = more potent) turn out when TTCAGCTCCAGCACCACGCGGC was run?
A: -0.501

Q: Which sensor-assay potency score (higher = more potent) does the source give for TATTTTCTTCACGACGTCCATG here?
A: -0.975

Q: For TAAACAGGTATTAGAGTCCTTT, which sensor-assay potency score (higher = more potent) is on record?
A: -0.324

Q: TTCTATTTTCTTCACGACGTCC was tested. Which sensor-assay potency score (higher = more potent) did it give?
A: -0.712

Q: Which sensor-assay potency score (higher = more potent) does the source give for TTAAACAGGTATTAGAGTCCTT here?
A: -0.0918

Q: TTTCACTTCTAGTCAATCTTGT was tested. Which sensor-assay potency score (higher = more potent) did it give?
A: 0.721

Q: Which sensor-assay potency score (higher = more potent) does the source give for TAGCCATGGACAGGACACCTGG here?
A: -1.46

Q: TTCACTTCTAGTCAATCTTGTT was tested. Which sensor-assay potency score (higher = more potent) did it give?
A: -0.0767

Q: How did the sensor-assay potency score (higher = more potent) turn out when TGTGATGACAATCTTCTTGGAT was run?
A: 0.322

Q: TCTGTGATGACAATCTTCTTGG was tested. Which sensor-assay potency score (higher = more potent) did it give?
A: 0.0684

Q: How did the sensor-assay potency score (higher = more potent) turn out when TGACCGAACACAACATGCTTGC was run?
A: -0.464

Target: PPIL1
Assay: as above
Details: shRNA

Q: Which sensor-assay potency score (higher = more potent) does the source give for TTAGCATTACATGTCATTCTAT here?
A: -0.539

Q: How did the sensor-assay potency score (higher = more potent) turn out when TAAAATGTACTTCCATCTCTAA was run?
A: -0.493

Q: TGTAGTAACCTCGACGAGCCAA was tested. Which sensor-assay potency score (higher = more potent) did it give?
A: -0.207

Q: For TTGGATCATGAAGTCTTTGATA, which sensor-assay potency score (higher = more potent) is on record?
A: -1.36

Q: Which sensor-assay potency score (higher = more potent) does the source give for TATGTCATCTAGAAGCTGGTTC here?
A: 0.329

Q: How did the sensor-assay potency score (higher = more potent) turn out when TAGATGCACCACCTCGACCTGT was run?
A: -1.02

Q: For TTCACGTCGTCCACAGGGCGGT, which sensor-assay potency score (higher = more potent) is on record?
A: -0.967

Q: How did the sensor-assay potency score (higher = more potent) turn out when TTCTATGTCATCTAGAAGCTGG was run?
A: 0.291

Q: How did the sensor-assay potency score (higher = more potent) turn out when TTACATGTCATTCTATGTCATC was run?
A: -1.08

Q: For TTCTGTGGAATTTTGTGCCATT, which sensor-assay potency score (higher = more potent) is on record?
A: -0.861

Q: TAGCATTACATGTCATTCTATG was tested. Which sensor-assay potency score (higher = more potent) did it give?
A: -0.73

Q: How did the sensor-assay potency score (higher = more potent) turn out when TAGATAGATGCACCACCTCGAC was run?
A: -1.34

Target: PPM1D
Assay: as above
Details: shRNA

Q: How did the sensor-assay potency score (higher = more potent) turn out when TATAATATACTTGTGCTTCTGA was run?
A: 0.584

Q: For TTCGATTCGTTCTCTTTCCTTG, which sensor-assay potency score (higher = more potent) is on record?
A: 0.00604

Q: How did the sensor-assay potency score (higher = more potent) turn out when TATACTTGTGCTTCTGAGGGTC was run?
A: 0.801

Q: With TAACAGAGTTCTTTCGCTGTGA as the sequence, how does the sensor-assay potency score (higher = more potent) read?
A: 0.0976

Q: Which sensor-assay potency score (higher = more potent) does the source give for TTTCTTTAAACATTTAGCCCTA here?
A: -0.501

Q: Which sensor-assay potency score (higher = more potent) does the source give for TTTAACAGAGTTCTTTCGCTGT here?
A: 0.0988

Q: TTTACAGCAACTTATACCCTAA was tested. Which sensor-assay potency score (higher = more potent) did it give?
A: -0.288

Q: With TTTTTTCTCCTCTTGGTCCTGG as the sequence, how does the sensor-assay potency score (higher = more potent) read?
A: 0.387

Q: How did the sensor-assay potency score (higher = more potent) turn out when TTGAGGGTATGACTACACCTTG was run?
A: -1.21

Q: TTTTACAGCAACTTATACCCTA was tested. Which sensor-assay potency score (higher = more potent) did it give?
A: 0.379

Q: TTGAGTAACGTCCTCCATGTAC was tested. Which sensor-assay potency score (higher = more potent) did it give?
A: -0.62

Q: With TTGGACTCTTCTAATGTCCTTT as the sequence, how does the sensor-assay potency score (higher = more potent) read?
A: -0.026
